Assay [1] in a line: Tanguay_ZF_120hpf_TR_legacy: (Legacy) Oregon State University Tanguay Lab 120 Hour Post-fertilization zebrafish Assay for Touch Response (AID 2283667). The method, boiled down:
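Tropical 5D wild-type zebrafish embryos statically exposed to 120 hpf at 28°C, sealed and dark-covered, 0.64% DMSO final; touch response scored as present/absent by brightfield microscopy at 120 hpf. Trimethyltin chloride 5 uM positive control; dead embryos not scored.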

Read-out in assay [2]: Cytochrome P450 (CYP24A1_1), CYP24A1 (gene 1591)
Description: LTEA_HepaRG_CYP24A1_1: Life Technologies and Expression Analysis (LTEA) Assay for Cytochrome P450 (CYP24A1_1) using HepaRG (AID 2283671; active = hit-call score of the fitted dose curve at least 0.9, where 1 is the maximum; inactive = score below 0.9). The conditions noted are these: mRNA level, 48 h; actives raise or lower the signal. As to the method:
LTEA_HepaRG is a cell based, multiplexed-readout assay that uses HepaRG, a human liver cell line, with measurements taken at 48 hours after chemical dosing on a 96-well plate.LTEA_HepaRG_CYP24A1_1 is one of 102 assay component(s) measured in the LTEA HepaRG cell culture assay. It is a marker of NR mediated metabolism.Data from the assay component LTEA_HepaRG_CYP24A1_1 was analyzed into 1 endpoint. This assay endpoint, LTEA_HepaRG_CYP24A1_1, was analyzed with bidirectional fitting relative to DMSO as the negative control and baseline of activity. Using a type of inducible reporter, measures of mRNA induction for gain or loss-of-signal activity can be used to understand regulation of transcription factor activity. To generalize the intended target to other relatable targets, this assay endpoint is annotated to the cyp intended target family, where the subfamily is xenobiotic metabolism.
A total of 1060 chemcials from the ToxCast library were tested in eight-point concentration-response experiments. Cell culture and cytotoxicity assays were conducted at Thermo Fisher Scientific's Custom Services facility (Madison, WI). […] Fluidigm's 96.96 Dynamic ArrayTM (Fluidigm, Amsterdam, the Netherlands) technology was used for gene expression analyses by quantitative reverse transcription polymerase chain reaction (qRT-PCR, performed by Quintiles/Expression Analysis, Durham, NC)89. […]

The nature of assay [3]: CCTE_Padilla_ZF_144hpf_TERATOSCORE: (Legacy) CCTE's 144 Hour Post-fertilization zebrafish Assay Teratoscore, Padilla Lab (AID 2283679; active = hit-call score of the fitted dose curve at least 0.9, where 1 is the maximum; inactive = score below 0.9;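 for AC50: zebrafish embryos with chorions exposed by immersion from 6-8 hpf to 5 dpf with daily renewal; teratogenicity score from eye scoring of death hatching and malformations at 144 hpf; higher score means more developmental defects relative to DMSO baseline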). The method, boiled down:
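Larvae scored by eye at 144 hpf for death, hatching and malformations after a day in clean Hanks'. Before that, daily-renewed exposure at 80 uM (0.4% DMSO, 26C) from roughly 6-8 hpf through 5 dpf, 4 embryos per chemical.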

Assay [4] is described as follows: STM_H9_OrnCyssISnorm_ratio: Stemina devTOX quickPredict H9 human embryonic stem cell (hESC)-based Assay for Ornithine (ORN):Cystine (CYSS) Ratio (AID 2283714). An outline of the steps:
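Undifferentiated H9 hESCs exposed 72 h, media and compound replaced every 24 h; final 24-h conditioned media deproteinized and analysed by UPLC-HRMS against C13 spike-ins. Value is the internal-standard-normalized ORN/CYSS ratio versus 0.1% DMSO.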

Records with an inconclusive call do not appear. The source made the active and inactive calls. Rule for the calls, unless noted: active = hit-call score of the fitted dose curve at least 0.9, where 1 is the maximum; inconclusive = response in the unintended direction; inactive = score below 0.9.

In general, AC50 refers to the concentration at which the activity in the assay is half-maximal. With `CCCCC=O`, the compound was called inactive in assay [1] and in assay [2]. Also, the AC50 in assay [3] is 105 µM (active).

`CCCCc1oc2ccccc2c1C(=O)c1cc(I)c(OCCN(CC)CC)c(I)c1`: the compound was called inactive in assay [1]. The AC50 in assay [3] was 7.89 µM (active); in assay [4], 5 µM (active).

For `O=C(c1ccccc1)c1ccccc1`, the compound was classed as inactive in assay [1] and in assay [4]. Also, the AC50 in assay [3] is 15.1 µM (active).

For the compound `CN(C)CCOC(c1ccccc1)c1ccccc1`, the AC50 is 32.7 µM (active) in assay [1] and 1.55 µM (active) in assay [4].

As to `CC(C)(C)c1ccc(O)c(O)c1`, the AC50 in assay [4] was 76.2 µM (active).

As to `CCCCCCCCCCCCOS(=O)(=O)O`, the call in assay [1] and in assay [3] was inactive.

Consider `CCC(C)c1ccccc1O` (stereo not drawn), for which the call in assay [1] was inactive.

With `CS(=O)(=O)c1ccc([C@@H](CC2CCCC2)C(=O)Nc2cnccn2)cc1Cl`, the compound was called inactive in assay [1]. Moreover, the AC50 in assay [3] is 58.6 µM (active).

Turning to `CC1=CC(=O)c2ccccc2C1=O`, the AC50 in assay [4] was 11.8 µM (active).

The record behind these values is PubChem BioAssay (EPA / NIEHS).
